These results are taken from PubChem BioAssay (NCATS).

SMILES strings stand for the structures. Records with an inconclusive call do not appear. Active and inactive are the calls of the source. The call rests on the fitted dose curve; in most records, active means well fitted inhibition curve with a large enough effect; inconclusive means small, poorly fitted or top-dose-only effect; inactive means flat fitted curve, though single readings scatter.
Potency means the concentration at half of the fitted maximal effect.

This assay is described as follows: qHTS for Inhibitors of Plasmodium falciparum (7G8) proliferation (AID 504316). Further: nearly all actives have a fitted effect of over 65% in size. The settings on record: P. falciparum 7G8 in erythrocytes, SYBR Green DNA, 72 h; series mostly up to 6.7 µM. The gist of the method: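 Parasite growth measured as SYBR Green DNA fluorescence (ex 485, em 535 nm) after overnight lysis following 72 h culture at 37 °C, 0.3% parasitemia, 2.5% hematocrit. Values normalized against DMSO and 0.29 uM artemisinin controls, with plate-stack correction.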
On the technique in general: Quantitative high-throughput screening tests each substance at several concentrations.
In the case of `C=C(C[C@@]1(C(=O)OC)C=C[C@@H](C)[C@H](c2ccccc2Br)N1C(=O)C(F)(F)F)c1ccccc1`, the Potency is 1900 nM (active).

For `COC(=O)C1=C(C(=O)OC)[C@@H]2N(Cc3ccccc3)c3ccccc3[C@@]23C[C@@H](CO)N(C(=O)CC(C)C)C3=N1`, the Potency is 1690 nM (active).

Regarding `COC(=O)c1ccc(CN2C(=O)[C@@]3(CC(C)=CC[C@@H](C)O3)c3ccccc32)cc1`, the Potency result was “inactive”.

Turning to `COc1ccc(O[C@H]2C=C[C@@H](c3ccccc3)O[C@H]2COC(=O)CCC(C)=NOC[C@@H](C)[C@H](OCc2ccccc2)C(C)C)cc1`, the Potency was 1900 nM (active).

With `CC#CCN1c2ccccc2[C@]23CCC(=O)N(Cc4ccco4)C2=NC(C(=O)OC)=C(C(=O)OC)[C@H]13`, the Potency is 1690 nM (active).

Take `O=C(N[C@H](c1cccc(Br)c1)[C@@H]1CCCC=C1c1ccccc1)C(F)(F)F`: the Potency result is “inactive”.

For the molecule `C=CC[C@@H]1C=C[C@H](ON=C(C)CCN2CCc3nc(CC)c(CC)cc3C2)[C@H](CO)O1`, the Potency was 1690 nM (active).

For `CCCCCCc1cc2cc(OC)c(OC)cc2c2c(C(=O)OC)c(C(=O)OC)c(C(=O)OC)n12`, the Potency is 1900 nM (active).

Regarding `C=C(C)[C@@H]1CC2=C(OC)C(CC=C(C)C)(CC=C(C)C)C(=O)C(C(=O)c3ccccc3)=C2O1`, the Potency is 1690 nM (active).

In the case of `COc1ccccc1C=CC1=CC2(C)CC1(C)C(c1ccccc1OC)CC2=O` (stereo not given), the Potency is 1690 nM (active).

Consider `COc1ccc(O[C@H]2C=C[C@@H](c3ccccc3)O[C@H]2COC(=O)CCC(C)=NO[C@H](C)CN2CCCc3nc(C)c(C)cc32)cc1`, for which the Potency was 1900 nM (active).

As for `O=C1CCCC2=C1[C@H]1O[C@](CCCCN3C(=O)c4ccccc4C3=O)(Cc3ccccc31)O2`, the Potency is 1900 nM (active).

For `CCc1cc2c(nc1CC)CCN(CCC(C)=NO[C@@H](C)c1cn([C@H](CO)Cc3ccccc3)nn1)C2`, the Potency is 1690 nM (active).

For the molecule `C=C[C@H]1CCC=C2C(=O)CCC[C@H]21`, the Potency is 1900 nM (active).

With `CCCNC(=O)N1C2=NC(C(=O)OC)=C(C(=O)OC)[C@@H]3N(C)c4ccc(OC)cc4[C@]23C[C@H]1C(=O)OC`, the Potency was 1690 nM (active).

In the case of `COC(=O)[C@@H]1CC[C@H](C)[C@@H](c2ccc(C)cc2)N1C(=O)c1ccc(C=NOC[C@H]2O[C@H](c3ccccc3)C=C[C@H]2Oc2ccc(OC)cc2)cc1`, the Potency entry was “inactive”.

As for `CC1=C[C@@H](COc2ccccc2)O[C@@]2(C1)C(=O)N(Cc1ccccc1)c1ccccc12`, the Potency was 757 nM (active).

As for `CCc1cc2c(nc1CC)CCN(CCC(C)=NOC[C@H]1O[C@H](c3ccccc3)C=C[C@H]1Oc1ccc(OC)cc1)C2`, the Potency is 1690 nM (active).

Regarding `CCOC(=O)OC[C@H]1O[C@H](c2ccc(C(C)=O)cc2)C=C[C@H]1Oc1ccc(-c2ccccc2)cc1`, the Potency was 1510 nM (active).

With `CC(=O)OC[C@H]1O[C@H](CCON=C(C)CCN2CCc3nc(-c4ccccc4)c(-c4ccccc4)cc3C2)C=C[C@H]1OC(C)=O`, the Potency was 1510 nM (active).

For the molecule `C=CCOC(=O)N[C@@H](c1coc2ccccc2c1=O)[C@@H](C)C=CCC(=O)OC`, the Potency entry is “inactive”.

`COc1ccc(O[C@H]2C=C[C@@H](c3ccccc3)O[C@H]2COC(=O)CCC(C)=NO[C@@H]2O[C@H](COC(C)=O)[C@@H](OC(C)=O)[C@H](OC(C)=O)[C@@H]2OC(C)=O)cc1`: the Potency result was “inactive”.

On to `Cc1ccccc1Nc1oc(-c2ccccc2)nc1C(C)(C)C`, for which the Potency is 1900 nM (active).

As to `COC(=O)C1=C(C)N(Cc2ccccc2)C(=NCC2CC2)NC1c1cccc(C(F)(F)F)c1` (stereo not given), the Potency result was “inactive”.

As to `COC(=O)C1=C(C)N(Cc2ccccc2)C(=NCCc2ccc([N+](=O)[O-])cc2)NC1c1cccc(F)c1` (stereo not given), the Potency was 2690 nM (active).

Consider `COc1ccc(O[C@H]2C=C[C@@H](c3ccccc3)O[C@H]2CON=C(C)CCN2CCCc3nc(C)c(C)cc32)cc1`, for which the Potency is 1510 nM (active).

`CCCC[C@]12Cc3cc(OC)c(OC)cc3[C@H](O1)c1c(cc(-c3ccccc3)oc1=O)O2`: the Potency is 1510 nM (active).

`COC(=O)C1=C(C)N(Cc2ccccc2)C(=NCC2CC2)NC1c1ccc(Br)cc1` (stereo not given): the Potency result was “inactive”.

Turning to `COC(=O)C1=C(C)N(Cc2ccccc2)C(=NCCCCO)NC1c1cccc(F)c1` (stereo not given), the Potency result was “inactive”.

Regarding `CC(C)(C)Nc1oc(-c2ccccc2)nc1C=Cc1ccccc1`, the Potency is 1510 nM (active).

With `C=C(C)C(=O)C=CC=Cc1ccccc1`, the Potency result was “inactive”.

Turning to `CCN1C(=NCc2cccc(C(F)(F)F)c2)NC(c2cccs2)C(C(=O)OC)=C1C` (stereo not given), the Potency result was “inactive”.

As to `COC(=O)C1=C(C)N(Cc2ccccc2)C(=NCC(C)C)NC1c1cccc(F)c1` (stereo not given), the Potency entry is “inactive”.

As to `CC1(C)CC(=O)C2=C(C1)O[C@@]1(CCCCN3C(=O)c4ccccc4C3=O)Cc3ccccc3[C@H]2O1`, the Potency was 1510 nM (active).

`CCCCCCCc1cc2c(cn1)C(=O)C(C)(OC(C)=O)C(O)=C2Cl` (stereo not given): the Potency is 953 nM (active).

In the case of `C=CCN=C1NC(c2cccc(C(F)(F)F)c2)C(C(=O)OC)=C(C)N1Cc1ccccc1` (stereo not given), the Potency result was “inactive”.

In the case of `O=C1C2=C(C(=O)c3ccccc31)[C@H]1O[C@](c3ccsc3)(Cc3ccccc31)O2`, the Potency is 1900 nM (active).

`CC12C=C(C=Cc3ccc(Br)cc3)C(C)(C1)[C@H](c1ccc(Br)cc1)CC2=O` (stereo not given in full): the Potency is 1690 nM (active).

On to `CCCCCCCc1cc2ccc(F)cc2c2c(C(=O)OC)c(C(=O)OC)c(C(=O)OC)n12`, for which the Potency result was “inactive”.

In the case of `CCCNC(=O)OC[C@H]1O[C@H](CCON=C(C)CCN2CCCCc3nc(C)c(C)cc32)C=C[C@H]1Oc1ccc(OC)cc1`, the Potency was 1900 nM (active).
